From PubChem BioAssay (NCI) come the findings set out here.

Molecules are shown by their SMILES. Where “and” joins values, the source holds several entries; their conditions need not be identical. Equal entries are not always repeated. About 83,000 compounds went through this panel and 20% of them were active in at least one assay; those are over-represented in the sample as a whole.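 Assay: single dose, 48 h. Readout: percent growth (0 = no net growth; negative = cell death). Active: <10.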 Calls of active or inactive are those of the source.

The subject of the assay is MDA-MB-468 breast. The experiment in a line: NCI-60 one-dose screen, 48 h (100 = growth as untreated, 0 = no growth, -100 = all killed). The conditions noted are these: 10 µM unless noted.

Turning to `S=C(Nc1ccc(Cl)cc1)c1ccccn1`, the growth is 98.9% (inactive).

Consider `COc1cc2oc(-c3cccc(C(=O)Nc4ccc(Cl)cc4)c3)cc(=O)c2c(OC)c1OC`, for which the growth is 43.6% (inactive).

For the molecule `Cc1cccc(NC2=C(Cl)C(=O)c3nc(C)ccc3C2=O)c1`, the growth is -81.1% (active).

As for `CCCCc1nc2c(N)nc3ccccc3c2n1Cc1ccc(OC)cc1`, the growth was 41.2% (inactive).

For `CC(C)=CCCC(C)c1ccc(C)c2c1OCN(CC1CCNCC1)C2` (stereo not drawn), the growth was 7.48% (active).

`CCc1c(C(=O)Nc2ccc3ccccc3c2)[nH]c(C)c1C(C)=O`: the growth is 83.7% (inactive).

With `CCCCCN(CCCCC)CCCCCCCCN1CCCc2ccccc21`, the growth is 99.9% (inactive).

`O=C(Cc1ccc(/C=C/C(=O)c2ncc[nH]2)cc1)Nc1ccc(S(F)(F)(F)(F)F)cc1`: the growth was 52.7% (inactive).

Regarding `CC1CCN(CCCCCOc2ccc3oc4ccc(Cl)cc4c(=O)c3c2)CC1`, the growth was 54.5% (inactive).

For the molecule `COc1cc(/C=C/C(=O)N2CCC=CC2=O)cc(OC)c1OC`, the growth is 22.7% (inactive).

Take `Oc1c(-c2cc(C(F)(F)F)[nH]n2)cc(Cl)c(OCc2ccc(Cl)cc2)c1-c1ccc(Cl)c(C(F)(F)F)c1`: the growth was -21.4% (active).

Take `COc1ccc(-c2cc(-c3ccc(Cl)cc3)nc(NCCCCNc3ccnc4cc(Cl)ccc34)n2)cc1`: the growth was 75.1% (inactive).

As to `NC(=O)/C=C/C(=O)c1c(Cl)cccc1Cl`, the growth is -83.5% (active).

For the molecule `COc1cc(-c2cc3cnccc3c3nc(N)c4ccncc4c23)cc(OC)c1OC`, the growth is 8.5% (active).

`COc1ccccc1/C=C/C(=O)c1nnn(-c2ccc(C(=O)O)cc2)c1C`: the growth is 74.5% (inactive).

For the molecule `CC(=O)c1cc2c(N)c(C(=O)Nc3cncc4ccccc34)sc2nc1C`, the growth is 97% (inactive).

Consider `COc1ccccc1/C=N\N=C(N/N=C/c1ccccc1OC)N/N=C/c1ccccc1OC`, for which the growth was 58.3% (inactive) and 10.5% (inactive).

For `COc1cc2oc(-c3ccc(NC(=O)c4ccccc4)cc3)cc(=O)c2c(OC)c1OC`, the growth is 96.5% (inactive).

As to `CCCCCCCC[Si](OCC)(OCC)OCC`, the growth was 97.5% (inactive).

In the case of `COc1cc(/C=C2\CCCC3=C2N=C2SC=NN2C3c2cc(OC)c(OC)c(OC)c2)cc(OC)c1OC` (stereo not drawn), the growth is 18.1% (inactive).

`COc1ccc(/C=C/C(=O)c2ccc(NC(=O)CSc3nc4c([nH]3)c(=O)n(C)c(=O)n4C)cc2)cc1OC`: the growth is 51.8% (inactive).

For the molecule `C=C[C@@]1(C)CC(=O)[C@@H](C(C)(C)c2cn(C)c3ccc(Br)cc23)C[C@@H]1O[Si](C)(C)C(C)(C)C`, the growth was 100% (inactive).

With `CCOC(=O)/C=C\C(=O)NC(N)=O`, the growth was 88.6% (inactive).

For the molecule `O=C1OC(Oc2ccccc2)(c2ccccc2)c2ccccc21` (stereo not drawn), the growth was 112% (inactive).

On to `N#C/C(C(=O)c1ccccc1)=C1/C(=O)Nc2ccccc21`, for which the growth was 121% (inactive).

With `COc1cc(C2c3cc4c(cc3C(OC(=O)C[n+]3ccccc3)C3COC(=O)C23)OCO4)cc(OC)c1OC` (stereo not drawn), the growth is 5.13% (active).

For `Cc1cc2c(C)c3cc(C)c(N)cc3nc2cc1N`, the growth was -5.78% (active).

Take `COc1cc([C@@H]2c3cc4c(cc3C(OC3O[C@@H]5COC(C)O[C@H]5[C@H](O)[C@H]3O)C3COC(=O)[C@@H]32)OCO4)cc(OC)c1O` (stereo partly drawn): the growth is -31% (active).

For the molecule `Cc1cc(C)n(C(=O)c2sc(=S)n(-c3ccccc3)c2N=Nc2c(N)n[nH]c2N)n1`, the growth is 112% (inactive).

On to `O=C(C(=O)N1CCOCC1)c1ccc(OC2OC(CO)C(O)C(O)C2O)cc1` (stereo not drawn), for which the growth was 105% (inactive).

Regarding `CC(=O)Nc1nc2c(s1)C1=CC[C@H]3[C@@H]4CC[C@H](C(C)=O)[C@@]4(C)CC[C@@H]3[C@@]1(C)CC2`, the growth was 69.7% (inactive).

As for `CN(C1c2ccccc2Oc2ccccc21)S(=O)(=O)c1cc(Cl)ccc1Cl`, the growth was 18.9% (inactive).

For the molecule `c1ccc(C(=NNc2nc3ccccc3o2)c2ccccn2)nc1`, the growth is -27.4% (active).

For `O=C(c1ccccc1)c1ccccc1Cl`, the growth is 110% (inactive).

In the case of `CCNc1nc2cc(Nc3ccnc4cc(Cl)ccc34)ccc2o1`, the growth was 41.2% (inactive).

As to `COc1ncc(-c2ccc3nccc(C#CCCCCC(=O)NO)c3c2)cc1NS(=O)(=O)c1ccc(F)cc1F`, the growth is -37.1% (active).

As to `COc1ccc(/C=C2/CCc3cc4ccc(OC)cc4[o+]c32)c(O)c1`, the growth is 97.1% (inactive).

Turning to `CCOc1cc(\C=N/N=C(N)/C(N)=N\N=C/c2ccc(O)c(OCC)c2)ccc1O`, the growth was 111% (inactive).

As for `ClC1=C(Cl)C(Cl)=C(Cl)C1=C/C=C/c1ccccc1`, the growth is -50.3% (active).

As to `C=C1C(=O)O[C@H]2[C@H]1CC/C(COC(=O)/C=C/c1cccnc1)=C\CC[C@@]1(C)O[C@@H]21`, the growth was 10.9% (inactive).

Consider `Cn1cc(-c2csc(-c3c[nH]c4ccccc34)n2)c2ccnc(Cl)c21`, for which the growth was -9.03% (active).

Consider `C=CCOc1ccc(N=NC(C#N)C#N)cc1`, for which the growth was 30.3% (inactive).

Turning to `Cc1ccc(S(=O)(=O)Nc2cccc3[nH]c(C(F)(F)F)nc23)cc1`, the growth is 5.86% (active).

On to `CCN(Cc1ccc(CN(CC)C(=O)C(Br)Br)cc1)C(=O)C(Br)Br`, for which the growth is 17.6% (inactive).

Take `O=CC(OC(=O)c1ccccc1)C(OC(=O)c1ccccc1)C(COC(c1ccccc1)(c1ccccc1)c1ccccc1)OC(=O)c1ccccc1` (stereo not drawn): the growth was 74.6% (inactive).

For `COc1ccc(CCN2C(=O)/C(=C/c3nc(CO)cs3)SC2=S)cc1`, the growth was 27% (inactive).

Consider `NC(=O)c1c(NC(=O)c2ccc(F)cc2F)sc2c1CCC(=O)C2`, for which the growth is 81.7% (inactive).

For the molecule `O=c1[nH]c2ccccc2n2cc3cccnc3c12`, the growth is -5.08% (active).

Regarding `CCOC(=O)c1coc(C(=O)OCC)c1C(=O)OCC`, the growth is 107% (inactive).

With `COc1cc2c(cc1OC)-c1c(oc3c4c(ccc3c1=O)OC(C)(C)C=C4)CO2`, the growth is 19.2% (inactive).

Consider `COc1cc2nc(-c3ccc(C(F)(F)F)cc3)cc(OCCCNCC3CCCO3)c2cc1OC` (stereo not drawn), for which the growth is 14.2% (inactive).

As to `COc1cccc(-c2cn3c(ccc4ccccc43)n2)c1`, the growth is 34.2% (inactive).

Consider `COc1ccc(C(=O)Nc2ncc(Cc3ccc(Cl)cc3)s2)cc1`, for which the growth is 24.6% (inactive).

With `O=C(/C=C/c1cc(CN2CCOCC2)c(O)c2ncccc12)c1cc(CN2CCOCC2)c(O)c2ncccc12`, the growth is 4.37% (active).

With `O=c1c2ccccc2[nH]n1Cc1ccc2c(c1)OCO2`, the growth was 94.5% (inactive).

For the molecule `N#CC1C(c2ccc(Cl)cc2)=Nc2c(c(-c3ccccc3)nn2-c2ccccc2)C12C(=O)Nc1ccc(Cl)cc12` (stereo not drawn), the growth is 26.3% (inactive).

On to `CCC1(c2ccccc2)Oc2ccccc2-n2c(C#N)c3ccccc3c2C1=O` (stereo not drawn), for which the growth is 104% (inactive).

Regarding `O=C1Nc2ccccc2Oc2ccc(S(=O)(=O)CC3CO3)cc21` (stereo not drawn), the growth is -5.7% (active).

For the molecule `N#Cc1c(-c2ccccc2)nc2c(c(-c3ccc(Cl)cc3)nn2-c2ccccc2)c1-c1ccc([N+](=O)[O-])cc1`, the growth is 104% (inactive).

Turning to `C#Cc1cccc(Nc2ncnc3ccc(-c4cnc(Cl)c(NS(C)(=O)=O)c4)cc23)c1`, the growth is -78.8% (active).

As for `COc1ccc(-c2nn(-c3cccc(NC(=O)Nc4cc(C(F)(F)F)cc(C(F)(F)F)c4)c3)cc2-c2ccncc2)cc1Cl`, the growth was 17.7% (inactive).

As to `COc1ccc(/C=C2\CN(Cc3cn(CCNc4ccnc5cc(Cl)ccc45)nn3)C/C(=C\c3ccc(OC)c(OC)c3)C2=O)cc1OC`, the growth is -37.7% (active).

On to `C=C(C(=O)c1ccccc1)C(NC(C)(C)C)c1ccccc1` (stereo not drawn), for which the growth is -37.3% (active).

For `Brc1ccc([I+]c2ccc(Br)cc2)cc1`, the growth is 21.6% (inactive).

On to `Oc1c(Br)c(Br)c(O)c(Br)c1Br`, for which the growth is 102% (inactive).

As for `CCc1c2c(nc3ccc(OC(=O)NCc4ccc(B5OC(C)(C)C(C)(C)O5)cc4)cc13)-c1cc3c(c(=O)n1C2)COC(=O)[C@]3(O)CC`, the growth was -33.9% (active).

For `N=C(N)c1ccc(-c2ccc(-c3ccc(Cl)c(Cl)c3)o2)nc1`, the growth was -17% (active).

Turning to `COc1cc(F)c(-c2nc3c(C)cccc3n2Cc2c(F)cccc2F)c(F)c1`, the growth is 65.5% (inactive).

Take `COc1cccc(-c2nn(-c3ccccc3)cc2-c2ccnc(NCCNC(=O)c3ccccc3)c2)c1`: the growth was 47.7% (inactive).

In the case of `COc1cccc(-c2nn(-c3ccccc3)cc2-c2ccnc(NCCCN)c2)c1`, the growth was 17.4% (inactive).

`CCC1=CC2CN(C1)Cc1c([nH]c3ccccc13)[C@@](C(=O)OC)(c1cc3c(cc1OC)N(C)[C@H]1[C@@](O)(C(=O)OC)[C@H](OC(C)=O)[C@]4(CC)C=CCN5CC[C@]31[C@@H]54)C2` (stereo partly drawn): the growth is 44.4% (inactive).

Turning to `CC/C(=C(/c1ccc(Cl)cc1)c1ccc(OCCN2CCCCCC2)cc1)c1ccccc1`, the growth was 78.3% (inactive).

As for `COc1cc(/C=C2/Oc3cc4occc4c(OC)c3C2=O)ccc1OCC(=O)Nc1ccncc1`, the growth was 105% (inactive).

For `CCOC(=O)c1[nH]c2c(c1C)-c1[nH]c(=O)c(S(=O)(=O)c3ccccc3)cc1SC2`, the growth is 23.9% [100 µM] (inactive).

As to `Nc1cc2c(cc1N)-c1cc(N)c(N)cc1C2`, the growth is 105% (inactive).

For `Nc1ccc(Cl)c2c(=O)c3ccccc3[nH]c12`, the growth is 34% (inactive).

`COc1ccc(OC)c(/C=C2\Oc3cc(OCCCN4CCCC4)ccc3C2=O)c1`: the growth was 77.7% (inactive).

As to `OC(COc1cccc2ccccc12)CN1CCN(c2ccc(Cl)cc2)CC1` (stereo not drawn), the growth was 58.7% (inactive) and 96.8% (inactive).

Take `COc1cc(-c2cc(/C=C3\C(=O)Nc4ccccc43)[nH]n2)cc(OC)c1OC`: the growth was 82% (inactive).

As for `O=C1NC(=O)/C(=C/C=C/c2ccccc2)S1`, the growth is 63.3% (inactive).

As for `COc1cccc(/C(C)=N/NC(=O)CSc2nc3ccccc3c(=O)n2CCc2ccc(S(N)(=O)=O)cc2)c1`, the growth was 35.3% (inactive).

With `COc1ccc(NC2=C(Br)C(=O)C(C)=C(C)C2=O)cc1`, the growth was -59% (active).

As to `C[C@@H]1CC[C@@H]2[C@@H]1[C@H](OC(=O)/C=C/c1ccccc1)[C@]1(C3CCCCC3)C[C@@H](NC(=O)CO)[C@@]2(C)O1`, the growth is 115% (inactive).
